Laboratory results taken from the supplement of paper PMC12340860.
± gives the standard deviation of the averaged measurements.

The compounds below were run on Caenorhabditis elegans infected with Nematocida parisii (assay: progeny production of N. parisii-infected C. elegans relative to uninfected control; higher = stronger inhibition of microsporidia infection (rescue of reproduction)). Conditions: 60 µM; incubation time 5 days; spore dose (spores/uL): 18000.
Experimental: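 C. elegans N2 L1 larvae (100 per well, 96-well plate, K-medium with 5x E. coli OP50, 1% DMSO) were infected with Nematocida parisii spores (18,000 spores/uL) that had been pre-incubated for 1 h with each BU-CMD library compound at 60 uM. Plates were incubated 5 days at 21 C with shaking. Progeny were stained with rose bengal, scanned on a flatbed scanner and counted with WorMachine. Progeny number is expressed as % of uninfected DMSO controls on the same plate; three biological replicates per compound; hits were compounds with at least 60% progeny production.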

SMILES | progeny production [%]
C=C(C)C[C@@H](O)COc1cc2c(cc1C1(c3cc4c(cc3OC[C@H](O)CC(=C)C)OCO4)C(=O)Nc3cc(F)ccc31)OCO2 | 20.5 ± 11
CC(=O)[C@@H]1[C@@H](C)N(Cc2ccccc2)C(=O)N[C@H]1c1cccc(C(F)(F)F)c1 | 33.2 ± 12
COC(=O)C1=C(C)N(CCc2cc(OC)c(OC)c(OC)c2)C(=O)N[C@H]1c1ccccc1 | 38.1 ± 18
COc1ccc(C2=CC3=C(Br)C(=O)C(C)(O)C(=O)C3=CO2)cc1 (centres undefined) | 80.6 ± 13
